Laboratory results published in the OligoGym collection.

molecular target: FAM178A; experiment: pooled miR-30 sensor sort-seq; sequence = guide strand; conditions: shRNA
Note: reference of the scale not given here.

In order of rising sensor-assay potency score (higher = more potent):
1. TAGTTTTGTCTCCTTCTCCTTT  -0.485
2. TATTGAAAAACACAGCTGCTAC  -0.444
3. TGAATGAATAGTGACTTCCTTC  -0.297
4. TTTGGTATCATAGATTCTCTTG  -0.0968
5. TTTAGTTCTCGTTCTCTGCAGT  -0.0234
6. TATGTCTTCTTGTAGTTGCTTC  0.216
7. TTTCTTTAGAAATTCCTTGTGC  0.466
8. TATACCATGATCTTCATGGTGC  0.577
9. TTTAATTGCAGACTTTTCCTGA  0.605
10. TAAGAAGCTAGTGACAACTGGA  0.82

molecular target: FAM181A; experiment: as above; conditions: shRNA

In order of rising sensor-assay potency score (higher = more potent):
1. TTTTCTTACCCTCATAGGGAGG  -1.8
2. TTTTCAGGTAGGGCTCAGCAGC  -1.38
3. ATCTTCACATCACTGTCGGATG  -1.37
4. TTGATGTCGCTGGACGCCAGGT  -1.09
5. AAATCCAGGAGCAGCCTCCTGG  -1.06
6. AACAAGAACAACAACTGAGATT  -1.01
7. TTGCGATGGTCCACGGAGCGGC  -0.977
8. TAGCAAGACATTCCTCCCTGTA  -0.518
9. TCGGATGCCATCACCAGGGGGC  -0.489
10. TACTTCTGGGAGAAGCGCTTGA  -0.152
11. TTAGCAAGACATTCCTCCCTGT  0.483
12. AAGAACAAGAACAACAACTGAG  0.506

molecular target: FAM181B; experiment: as above; conditions: shRNA

In order of falling sensor-assay potency score (higher = more potent):
1. TTGGTTTCTTGACTCCTCTGGT  0.637
2. TTGTTTTAACACTTGAGGTTGT  0.449
3. TTCACCTTCCGCTTCGACTTGC  0.326
4. TTTTGTTTTAACACTTGAGGTT  0.0361
5. TACACTAAATACACTGACCTTC  -0.096
6. TTTGTTTTAACACTTGAGGTTG  -0.289
7. TGAAGCTGAGTAGATCGCGGGT  -0.406
8. TAAATACACTGACCTTCGCTGA  -0.839
9. TTCTTGACTCCTCTGGTCCAGT  -0.871
10. TCATCGTCCTCGAAACAGCAGC  -1.07
11. TTGATGTTGCTGGACGCCGAGT  -1.34
12. TTGTGATTAAACAATCCCCAAC  -1.56

molecular target: FAM194A; experiment: as above; conditions: shRNA

In order of falling sensor-assay potency score (higher = more potent):
1. TAGAAATCTTGTCTTGTTCTAA  0.351
2. TTTAGTTTCGACTCTTCTGGAT  0.0335
3. TTAAGCGCTTTGAATCATCTTC  -0.166
4. TTGTCTTGTTCTAAGATGCGGA  -0.227
5. TTTATCAGACAAATCTTGGAGC  -0.442
6. TTAGTTTCGACTCTTCTGGATT  -1.18
